# A collection of fitness landscapes (doi:10.1016/j.celrep.2020.107928)
# The full ranking holds about 81,000 sequences; the median of “one-hybrid fitness for binding NBS DNA” is about -0.1, and the highest 2% start at about 0.36. This excerpt belongs to a sample that is enriched for the highest values.
# B1: Caulobacter ParB omega fusion; a variant is named by its letters at X, in order, B8GW30 (parent)
# chain: MESVVVGEPGMSEGRRGLGRGLSALLGEVDAAPAQAPGEQLGGSREAPIEILQRNPDQPRRTFREEDLEDLSNSIREKGVLQPILVRPSPDTAGEYQIVAGERAWRAAQRAGLKTVPIMVRELDDLAVLEIGIIENVQRADLNVLEEALSYKVLMEKFERTQENIAQTIGKSXSHVANXMRLLXLPDEVQSYLVSGELTAXHARAIAAAADPVALAKQIIEGGLSVRETEALARKAPNLSAGKSKGGRPPRVKDTDTQALESDLSSVLGLDVSIDHRGSTGTLTITYATLEQLDDLCNRLTRGI
# Variants of: B1
# Assay: one-hybrid fitness for binding NBS DNA (the Noc-binding site; scaled: cognate 1, non-cognate 0); higher = stronger binding
# Conditions: with NBS DNA site
# In short: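 In E. coli USO, a HIS3 reporter with its site placed 19 bp from the promoter was used to select Caulobacter ParB variants randomised at four specificity codons. Growth lasted 48 hours at 37°C on histidine-free M9 containing 0.1 mM IPTG and 5 mM 3-AT. Fitness was taken as the log change in variant-to-wild-type read ratio from Illumina sequencing of pre- and post-selection plasmids, rescaled between the non-cognate and cognate sites.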
row,Variant,one-hybrid fitness for binding NBS DNA
1,QSIQ,≤ 0.2
2,KPVS,≤ 0.2
3,YYMR,≤ 0.2
4,RFQM,≤ 0.2
5,GDHK,≤ 0.2
6,LAMD,≤ 0.2
7,SSIR,≤ 0.2
8,QRFN,0.353
9,QRAN,0.39
10,QCAN,≤ 0.2
11,RKVY,≤ 0.2
12,RKKS,0.653
13,RKDY,≤ 0.2
14,RKVS,0.426
15,RKKP,≤ 0.2
16,RKKD,≤ 0.2
17,RKVD,≤ 0.2
18,RCKY,0.318
19,RKKY,0.38
20,RKVN,≤ 0.2
21,RKYY,≤ 0.2
22,RKRY,0.366
23,HLAI,≤ 0.2
24,KRLI,≤ 0.2

row,Variant,one-hybrid fitness for binding NBS DNA
1,TRHK,≤ 0.2
2,TTRF,≤ 0.2
3,RAYA,≤ 0.2
4,ISTD,≤ 0.2
5,AALA,≤ 0.2
6,TDSY,≤ 0.2
7,AIFT,≤ 0.2
8,PYDR,≤ 0.2
9,VNLC,≤ 0.2
10,PDQF,≤ 0.2
11,RKKH,0.465
12,RKKN,0.252
13,RKVH,0.211
14,LEGG,≤ 0.2
15,TKHA,≤ 0.2
16,QTGS,0.557
17,QTGH,0.424
18,QTGN,0.255
19,QTGD,≤ 0.2
20,QTGC,0.246
21,QTGP,≤ 0.2
22,LWYM,≤ 0.2
23,PADY,≤ 0.2
24,QCIS,0.364

row,Variant,one-hybrid fitness for binding NBS DNA
1,QSPS,≤ 0.2
2,CWIG,0.406
3,QSRS,0.64
4,QSIS,0.232
5,QCYS,0.432
6,QSYS,0.337
7,CWIS,≤ 0.2
8,QCDS,0.28
9,QCPS,0.299
10,CWRG,≤ 0.2
11,QPYS,≤ 0.2
12,PLRP,≤ 0.2
13,SMYN,≤ 0.2
14,RGCR,≤ 0.2
15,TCIC,≤ 0.2
16,TTYN,≤ 0.2
17,TLLD,≤ 0.2
18,KIRT,≤ 0.2
19,QCRP,0.352
20,QPRS,≤ 0.2
21,QCRS,0.748
22,RLTP,≤ 0.2
23,RTTP,≤ 0.2
24,RATS,0.433

row,Variant,one-hybrid fitness for binding NBS DNA
1,RTTS,0.484
2,RCTS,0.516
3,RFTS,0.285
4,RPTS,≤ 0.2
5,RLTS,0.396
6,RLTH,≤ 0.2
7,RATD,≤ 0.2
8,RATH,≤ 0.2
9,RTTH,0.24
10,YRMT,≤ 0.2
11,EQDS,≤ 0.2
12,AANY,≤ 0.2
13,LYKT,≤ 0.2
14,ECMG,≤ 0.2
15,FKTC,≤ 0.2
16,RSTH,≤ 0.2
17,RHTS,0.446
18,RITH,≤ 0.2
19,RSTS,0.433
20,RITN,≤ 0.2
21,RKTD,≤ 0.2
22,RSTD,≤ 0.2
23,RITS,0.384
24,RKTH,0.233

row,Variant,one-hybrid fitness for binding NBS DNA
1,RHTP,≤ 0.2
2,RKTS,0.583
3,RHTN,≤ 0.2
4,LQLL,≤ 0.2
5,ECRD,≤ 0.2
6,QQMC,≤ 0.2
7,IARN,≤ 0.2
8,SSHP,≤ 0.2
9,VQNC,≤ 0.2
10,RMTD,≤ 0.2
11,RMTS,0.433
12,RMTN,≤ 0.2
13,YHNT,≤ 0.2
14,PFSK,≤ 0.2
15,QPMS,≤ 0.2
16,QSMS,0.302
17,QKMH,≤ 0.2
18,QKMD,≤ 0.2
19,QSMQ,≤ 0.2
20,QSMK,≤ 0.2
21,QRMK,0.404
22,QAMQ,≤ 0.2
23,QCMK,≤ 0.2
24,QKMS,0.414

row,Variant,one-hybrid fitness for binding NBS DNA
1,QRMQ,0.385
2,QCMS,0.379
3,GNCM,≤ 0.2
4,LRKY,≤ 0.2
5,GYLG,≤ 0.2
6,KRMH,≤ 0.2
7,FYYR,≤ 0.2
8,DHLS,≤ 0.2
9,ANLH,≤ 0.2
10,SFVC,≤ 0.2
11,PQMI,≤ 0.2
12,AHHY,≤ 0.2
13,RHNK,≤ 0.2
14,QMCI,≤ 0.2
15,PANW,≤ 0.2
16,VVKL,≤ 0.2
17,QRML,0.219
18,QCMY,≤ 0.2
19,QRMS,0.623
20,QRMN,0.295
21,QRMP,≤ 0.2
22,QRMY,0.463
23,QTMN,≤ 0.2
24,QTMH,0.263

row,Variant,one-hybrid fitness for binding NBS DNA
1,QRMD,0.26
2,QRMH,0.499
3,QPMY,≤ 0.2
4,QTMS,0.463
5,YNGT,≤ 0.2
6,HRHE,≤ 0.2
7,VIRT,≤ 0.2
8,WQEG,≤ 0.2
9,FKND,≤ 0.2
10,AVDT,≤ 0.2
11,IGHS,≤ 0.2
12,QQPH,≤ 0.2
13,QQID,≤ 0.2
14,QQIT,0.389
15,QQPS,0.26
16,QQIS,0.352
17,QQPT,0.379
18,MQSG,≤ 0.2
19,VVCV,≤ 0.2
20,YLMA,≤ 0.2
21,QYTH,0.202
22,QYTY,≤ 0.2
23,QYTT,0.401
24,QYTP,≤ 0.2

row,Variant,one-hybrid fitness for binding NBS DNA
1,QYTN,≤ 0.2
2,QYTR,0.572
3,QYTD,≤ 0.2
4,QYTM,≤ 0.2
5,QYTS,0.396
6,AEMG,≤ 0.2
7,GTMM,≤ 0.2
8,HAVV,≤ 0.2
9,QQDC,≤ 0.2
10,QQDP,≤ 0.2
11,QQDR,0.388
12,QQND,≤ 0.2
13,QQNR,0.786
14,QQNH,0.355
15,MWSL,≤ 0.2
16,SQER,≤ 0.2
17,THTW,≤ 0.2
18,TSGY,≤ 0.2
19,ASWL,≤ 0.2
20,TAQM,≤ 0.2
21,QTME,≤ 0.2
22,QAFR,0.427
23,QAAD,≤ 0.2
24,QAFS,0.218

row,Variant,one-hybrid fitness for binding NBS DNA
1,QAAN,≤ 0.2
2,QAAR,0.511
3,QAFD,≤ 0.2
4,PSVW,≤ 0.2
5,VMFK,≤ 0.2
6,EIKV,≤ 0.2
7,RPPM,≤ 0.2
8,RAGH,≤ 0.2
9,RADR,≤ 0.2
10,RANR,0.507
11,RARR,0.635
12,RAWR,0.248
13,RAGR,0.471
14,RAPR,≤ 0.2
15,RAGP,≤ 0.2
16,RALR,0.32
17,RANN,≤ 0.2
18,RAIR,0.207
19,RAYR,0.412
20,YIKT,≤ 0.2
21,MVAC,≤ 0.2
22,NQHS,≤ 0.2
23,NVTV,≤ 0.2
24,SDLG,≤ 0.2

row,Variant,one-hybrid fitness for binding NBS DNA
1,PSTD,≤ 0.2
2,PRAY,≤ 0.2
3,THTY,≤ 0.2
4,TQQW,≤ 0.2
5,PELM,≤ 0.2
6,PRWT,≤ 0.2
7,RASD,≤ 0.2
8,RAHP,≤ 0.2
9,RAHH,≤ 0.2
10,RAQR,0.43
11,RACR,0.379
12,RACP,≤ 0.2
13,RAQH,≤ 0.2
14,RAQM,≤ 0.2
15,RASR,0.417
16,RACH,≤ 0.2
17,RAHR,0.487
18,RASP,≤ 0.2
19,FSRL,≤ 0.2
20,GGQY,≤ 0.2
21,MRLP,≤ 0.2
22,AHPF,≤ 0.2
23,YNKI,≤ 0.2
24,KTLA,≤ 0.2

row,Variant,one-hybrid fitness for binding NBS DNA
1,NNIC,≤ 0.2
2,PFKH,≤ 0.2
3,HTRG,≤ 0.2
4,QMYN,≤ 0.2
5,QMPS,0.235
6,QMIS,0.289
7,QMLS,0.317
8,QMRF,0.303
9,QMRP,0.291
10,QMDN,≤ 0.2
11,QMRS,0.691
12,QMYS,0.405
13,QMRN,0.439
14,QMRH,0.584
15,QMRD,0.277
16,AQGA,≤ 0.2
17,NRGC,≤ 0.2
18,PIMT,≤ 0.2
19,PWNH,≤ 0.2
20,RINY,≤ 0.2
21,GPRC,≤ 0.2
22,TMHE,≤ 0.2
23,KEWT,≤ 0.2
24,MTEF,≤ 0.2

row,Variant,one-hybrid fitness for binding NBS DNA
1,QMAS,0.389
2,QMAD,≤ 0.2
3,QMAH,0.231
4,VIGG,≤ 0.2
5,QKVK,≤ 0.2
6,QMKK,0.436
7,QTSK,0.224
8,QKKK,0.437
9,QMPK,≤ 0.2
10,QCKK,0.485
11,QTVK,≤ 0.2
12,QPKK,≤ 0.2
13,QTKK,0.596
14,QKIK,≤ 0.2
15,QLKK,0.346
16,QMWK,≤ 0.2
17,THAP,≤ 0.2
18,SMSM,≤ 0.2
19,VLYQ,≤ 0.2
20,MNTI,≤ 0.2
21,MEPN,≤ 0.2
22,DERT,≤ 0.2
23,AAYK,≤ 0.2
24,LNIG,≤ 0.2

row,Variant,one-hybrid fitness for binding NBS DNA
1,VYES,≤ 0.2
2,PHHR,≤ 0.2
3,NAEF,≤ 0.2
4,NGVK,≤ 0.2
5,AANT,≤ 0.2
6,QIKK,0.243
7,QHKK,0.416
8,QRVK,0.218
9,QSKK,0.412
10,QAHK,≤ 0.2
11,QRKK,0.777
12,QAVK,≤ 0.2
13,QRLK,0.329
14,QAKK,0.396
15,QHQK,≤ 0.2
16,QSVK,≤ 0.2
17,QHRK,0.362
18,TDTW,≤ 0.2
